According to PubChem BioAssay (Tox21):
Records with an inconclusive call do not appear. Active and inactive are the calls of the source. Unless noted, calls follow the shape of the dose curve; as a rule, active = well fitted curve in the direction sought with a large enough effect in the repeat runs; inconclusive = weak or mixed curves; inactive = no such curve, though single readings can be large; an effect the other way counts as inactive or inconclusive.

Legend:
[1] = qHTS assay for small molecules that induce genotoxicity in human embryonic kidney cells expressing luciferase-tagged ATAD5 (AID 651632); also: nearly all actives have a fitted effect of over 15% in size
Procedure, shortened: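 Luminescence read-out: after 16 hr compound exposure at 37C, ATAD5-luciferase HEK293T cells received Amplite, 30 min RT, then CCD imaging. A rise in signal marks genotoxic stress.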

[2] = qHTS assay for small molecule agonists of the p53 signaling pathway - cell viability (AID 651633; calls by dose curve;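 also: p53RE-bla HCT reporter cells with a stable beta-lactamase p53 reporter; series mostly up to about 83 µM; nearly all actives have a fitted effect of over 30% in size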)
Procedure, shortened: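 p53RE-bla cells, seeded at 4,000 per well and rested 5 h at 37 C/5% CO2, received compounds in DMSO for 16 h at 37 C. CellTiter-Glo was then added, and luminescence was read after 30 min at room temperature to gauge cytotoxicity.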

[3] = qHTS assay for small molecules that induce genotoxicity in human embryonic kidney cells expressing luciferase-tagged ATAD5 - cell viability (AID 651634; calls by dose curve; also: nearly all actives have a fitted effect of over 25% in size)
Procedure, shortened: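 HEK293T ATAD5-luc cells, 2,000/well; compound 15.5 hr, 37C/5% CO2; CellTiter-Fluor 30 min, 37C; fluorescence read.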

[4] = qHTS assay for small molecule disruptors of the mitochondrial membrane potential - cell viability (AID 720634; calls by dose curve;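 also: human HepG2 liver cancer cells; series mostly up to about 83 µM; nearly all actives have a fitted effect of over 20% in size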)
Procedure, shortened: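 Luminescence from CellTiter-Glo (ATP content) gave viability in HepG2 cells, read in the same wells as the MMP dye assay after 1 hr compound exposure at 37 C.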

[5] = qHTS assay for small molecule disruptors of the mitochondrial membrane potential (AID 720635)
Procedure, shortened: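 HepG2 cells (2,000/well) attached overnight at 37C, then took compound for 1 hr at 37C, 5% CO2. Mito-MPS dye was added for 30 min; fluorescence was read at 490/535 nm (monomers) and 540/590 nm (aggregates).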

[6] = qHTS assay to test for compound auto fluorescence at 590 nm (red) in HepG2 cells (AID 720674)
Procedure, shortened: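 Intrinsic compound fluorescence in the red window (Ex/Em 540/590 nm) is measured in attached HepG2 cells exposed for 1 hr, DMSO vehicle as baseline, benchmarked to Rose Bengal sodium.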

[7] = qHTS assay to test for compound auto fluorescence at 535 nm (green) in HepG2 cells (AID 720675)
[8] = qHTS assay to test for compound auto fluorescence at 460 nm (blue) in HEK293 cells (AID 720678)
Procedure, shortened: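 Auto fluorescence in the blue band was quantified as triamterene equivalency. HEK293 cells were seeded at 2,000/well, dosed after a 4-5 hr attachment, and kept overnight at 37C before the 405/460 nm reading.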

[9] = qHTS assay to test for compound auto fluorescence at 590 nm (red) in HEK293 cells (AID 720679)
Procedure, shortened: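 Autofluorescence equivalency to Rose Bengal sodium, 540/590nm, in HEK293 cells exposed overnight to 23 nL compound per well.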

[10] = qHTS assay to test for compound auto fluorescence at 535 nm (green) in HEK293 cells (AID 720680)
[11] = qHTS assay to test for compound auto fluorescence at 460 nm (blue) in HEK293 cell free culture (AID 720681)
Procedure, shortened: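 Test compounds were pinned into cell-free culture medium (DMEM with 10% FBS) and fluorescence was read directly at Ex/Em 405/460 nm. Signals were expressed as fluorescence equivalents of triamterene, with DMSO vehicle as control.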

[12] = qHTS assay to test for compound auto fluorescence at 535 nm (green) in HEK293 cell free culture (AID 720682)
Procedure, shortened: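 Green-label autofluorescence (485 nm excitation, 535 nm emission) measured on compound added to cell-free culture medium (DMEM, 10% FBS). Output is expressed relative to fluorescein.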

[13] = qHTS assay to test for compound auto fluorescence at 590 nm (red) in HepG2 cell free culture (AID 720684)
Procedure, shortened: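 Readout: intrinsic compound fluorescence at 590 nm emission after 540 nm excitation, scaled to Rose Bengal sodium. Matrix was cell-free MEM with 10% FBS; DMSO vehicle wells served as control.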

[14] = qHTS assay to test for compound auto fluorescence at 460 nm (blue) in HepG2 cell free culture (AID 720685)
Procedure, shortened: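 Cell-free plates of MEM plus 10% FBS received 23 nL compound or DMSO vehicle; blue-channel (405/460 nm) intensity scored against triamterene as reference fluorophore.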

[15] = qHTS assay to test for compound auto fluorescence at 535 nm (green) in HepG2 cell free culture (AID 720686)
[16] = qHTS assay to test for compound auto fluorescence at 460 nm (blue) in HepG2 cells (AID 720687)
Procedure, shortened: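 Cells (2,000/well in MEM with 10% FBS) attached overnight at 37 C, then were exposed to compound or DMSO for 1 hr at 37 C, 5% CO2. Fluorescence read at Ex/Em 405/460 nm, expressed as triamterene-equivalent signal.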

[17] = molecular target: Glucocorticoid receptor (Homo sapiens) (UniProt P04150); test: qHTS assay to identify small molecule agonists of the glucocorticoid receptor (GR) signaling pathway (AID 720691; active = well fitted activation curve with a large enough effect in the signal ratio in the repeat runs, not every such curve was filed as active; the % refers to the signal ratio)
Chain of Glucocorticoid receptor (Homo sapiens) (P04150 whole entry, looked up): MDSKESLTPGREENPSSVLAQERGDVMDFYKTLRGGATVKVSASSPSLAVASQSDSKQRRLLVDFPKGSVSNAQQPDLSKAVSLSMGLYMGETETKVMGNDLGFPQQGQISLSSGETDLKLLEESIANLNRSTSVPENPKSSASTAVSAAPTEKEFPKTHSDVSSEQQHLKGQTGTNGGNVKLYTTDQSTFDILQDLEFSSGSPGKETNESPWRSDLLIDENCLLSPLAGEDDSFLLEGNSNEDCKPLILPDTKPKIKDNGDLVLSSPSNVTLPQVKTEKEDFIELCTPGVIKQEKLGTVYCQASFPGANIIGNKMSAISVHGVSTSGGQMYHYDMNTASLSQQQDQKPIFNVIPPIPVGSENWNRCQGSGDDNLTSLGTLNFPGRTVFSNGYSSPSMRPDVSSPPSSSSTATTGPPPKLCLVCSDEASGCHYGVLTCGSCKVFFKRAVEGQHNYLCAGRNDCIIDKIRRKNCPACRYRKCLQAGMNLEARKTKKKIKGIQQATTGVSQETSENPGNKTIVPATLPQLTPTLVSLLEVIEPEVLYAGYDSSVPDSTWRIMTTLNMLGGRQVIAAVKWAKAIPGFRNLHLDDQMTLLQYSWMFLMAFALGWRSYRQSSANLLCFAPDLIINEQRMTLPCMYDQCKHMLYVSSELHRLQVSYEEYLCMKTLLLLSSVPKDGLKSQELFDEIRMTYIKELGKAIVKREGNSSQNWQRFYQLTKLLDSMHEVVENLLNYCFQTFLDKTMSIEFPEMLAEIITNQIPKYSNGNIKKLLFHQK
Procedure, shortened: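 HeLa GR-bla reporter line; cells pre-incubated 4 h, compound in DMSO 18 h at 37 C; LiveBLAzer B/G FRET substrate 2 h RT; fluorescence intensity read-out.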

[18] = qHTS assay to identify small molecule antagonists of the glucocorticoid receptor (GR) signaling pathway - cell viability counter screen (AID 720693); also: nearly all actives have a fitted effect of over 55% in size
[19] = qHTS assay to identify small molecule antagonists of the androgen receptor (AR) signaling pathway - cell viability counter screen (AID 743033; also: nearly all actives have a fitted effect of over 45% in size)
[20] = qHTS assay to identify small molecule antagonists of the androgen receptor (AR) signaling pathway using the MDA cell line - cell viability counter screen (AID 743041; also: nearly all actives have a fitted effect of over 45% in size)
Procedure, shortened: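 qHTS viability read-out; MDA-kb2 AR-luc; R1881-stimulated; 16 h exposure at 37C, 0% CO2; CellTiter-Fluor, 30 min; fluorescence intensity.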

[21] = qHTS assay to identify small molecule antagonists of the thyroid receptor (TR) signaling pathway - cell viability counter screen (AID 743064); also: nearly all actives have a fitted effect of over 50% in size
Procedure, shortened: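 GH3.TRE-Luc rat pituitary cells dosed after 4 hr plating, co-stimulated with T3 at 1 nM final, incubated 23.5 h at 37 C. Viability measured in the same wells by CellTiter-Fluor fluorescence after 30 min further at 37 C.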

[22] = qHTS assay to identify small molecule antagonists of the thyroid receptor (TR) signaling pathway (AID 743065); also: series mostly up to about 70 µM; nearly all actives have a fitted effect of over 55% in size
Procedure, shortened: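 GH3.TRE-Luc rat pituitary cells carrying two TR response elements driving luciferase were plated for 4 h, given compound plus 1 nM T3 (final), and incubated 23.5 h at 37 C. ONE-Glo luminescence measured reporter inhibition; CellTiter-Fluor fluorescence tracked cytotoxicity.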

[23] = tested on: thyroid hormone receptor (rat, GH3 cells); test: qHTS assay to identify small molecule agonists of the thyroid receptor (TR) signaling pathway (AID 743066; calls by dose curve)
[24] = qHTS assay to identify small molecule antagonists of the estrogen receptor alpha (ER-alpha) signaling pathway using the BG1 cell line - cell viability counter screen (AID 743081);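 also: compound given together with 17beta-estradiol as the ER stimulus; series mostly up to about 70 µM; nearly all actives have a fitted effect of over 45% in size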
[25] = molecular target: Aromatase (Homo sapiens) (UniProt P11511); test: qHTS assay to identify aromatase inhibitors (AID 743083); also: series mostly up to about 70 µM; nearly all actives have a fitted effect of over 55% in size
Chain of Aromatase (Homo sapiens) (P11511 whole entry, looked up): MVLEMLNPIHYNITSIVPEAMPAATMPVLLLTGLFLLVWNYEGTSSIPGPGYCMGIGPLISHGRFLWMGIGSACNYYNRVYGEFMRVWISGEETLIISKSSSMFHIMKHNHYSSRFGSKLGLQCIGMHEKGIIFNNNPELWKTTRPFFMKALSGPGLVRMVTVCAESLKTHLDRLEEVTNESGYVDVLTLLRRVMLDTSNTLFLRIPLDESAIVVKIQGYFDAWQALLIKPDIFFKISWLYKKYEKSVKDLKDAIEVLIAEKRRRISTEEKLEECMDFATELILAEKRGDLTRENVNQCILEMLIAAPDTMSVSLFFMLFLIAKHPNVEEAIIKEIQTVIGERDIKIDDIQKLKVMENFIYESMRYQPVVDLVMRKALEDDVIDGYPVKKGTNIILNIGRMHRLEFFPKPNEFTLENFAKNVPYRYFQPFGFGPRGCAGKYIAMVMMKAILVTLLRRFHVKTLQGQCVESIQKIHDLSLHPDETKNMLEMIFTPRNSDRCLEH

[26] = qHTS assay to identify aromatase inhibitors - cell viability counter screen (AID 743084);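 also: cells stimulated with testosterone during compound exposure; nearly all actives have a fitted effect of over 55% in size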
[27] = qHTS assay to identify small molecule that activate the aryl hydrocarbon receptor (AhR) signaling pathway - cell viability counter screen (AID 743086);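 also: HepG2 liver cells carrying the AhR DRE luciferase reporter; series mostly up to about 70 µM; nearly all actives have a fitted effect of over 45% in size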
Procedure, shortened: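 HepG2-AhR-luc (HG2L7.5c1) cells, 4000/well, were preincubated 5 h at 37C, exposed to compound in qHTS format for 24 hr at 37C, then given CellTiter-Fluor for 30 min; viability was read as fluorescence in the reporter wells.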

[28] = molecular target: Peroxisome proliferator-activated receptor gamma (Homo sapiens) (UniProt P37231); test: qHTS assay to identify small molecule agonists of the peroxisome proliferator-activated receptor gamma (PPARg) signaling pathway (AID 743094; active = well fitted activation curve with a large enough effect in the signal ratio in the repeat runs, not every such curve was filed as active; the % refers to the signal ratio)
Chain of Peroxisome proliferator-activated receptor gamma (Homo sapiens) (P37231 whole entry, looked up): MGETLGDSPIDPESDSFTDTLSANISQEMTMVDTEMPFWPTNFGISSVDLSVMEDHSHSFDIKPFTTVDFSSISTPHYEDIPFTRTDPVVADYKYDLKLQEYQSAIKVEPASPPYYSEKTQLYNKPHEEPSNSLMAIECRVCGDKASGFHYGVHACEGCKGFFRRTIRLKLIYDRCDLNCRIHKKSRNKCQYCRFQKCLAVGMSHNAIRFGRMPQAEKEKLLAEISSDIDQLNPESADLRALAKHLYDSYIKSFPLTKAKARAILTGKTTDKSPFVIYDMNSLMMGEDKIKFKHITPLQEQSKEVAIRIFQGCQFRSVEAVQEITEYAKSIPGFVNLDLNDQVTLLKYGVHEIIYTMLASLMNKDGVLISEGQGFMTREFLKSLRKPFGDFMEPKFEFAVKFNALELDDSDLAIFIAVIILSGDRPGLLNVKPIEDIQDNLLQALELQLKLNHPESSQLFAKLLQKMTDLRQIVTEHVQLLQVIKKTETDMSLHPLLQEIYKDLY
Procedure, shortened: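 HEK293H PPARg-bla cells, 5 h settle at 37C/5% CO2; compound (DMSO) 17 h, 37C; B/G FRET substrate 1 h RT; fluorescence intensity read-out. qHTS format.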

[29] = molecular target: Acetylcholinesterase (Homo sapiens) (UniProt P22303); test: Acetylcholinesterase (AChE) small molecule antagonists: enzyme-based qHTS assay with human liver microsomes (AID 1347399; calls by dose curve; also: nearly all actives have a fitted effect of over 60% in size); details: Potency: qHTS inhibition; outcome: qHTS inhibition
Chain of Acetylcholinesterase (Homo sapiens) (P22303 whole entry, looked up): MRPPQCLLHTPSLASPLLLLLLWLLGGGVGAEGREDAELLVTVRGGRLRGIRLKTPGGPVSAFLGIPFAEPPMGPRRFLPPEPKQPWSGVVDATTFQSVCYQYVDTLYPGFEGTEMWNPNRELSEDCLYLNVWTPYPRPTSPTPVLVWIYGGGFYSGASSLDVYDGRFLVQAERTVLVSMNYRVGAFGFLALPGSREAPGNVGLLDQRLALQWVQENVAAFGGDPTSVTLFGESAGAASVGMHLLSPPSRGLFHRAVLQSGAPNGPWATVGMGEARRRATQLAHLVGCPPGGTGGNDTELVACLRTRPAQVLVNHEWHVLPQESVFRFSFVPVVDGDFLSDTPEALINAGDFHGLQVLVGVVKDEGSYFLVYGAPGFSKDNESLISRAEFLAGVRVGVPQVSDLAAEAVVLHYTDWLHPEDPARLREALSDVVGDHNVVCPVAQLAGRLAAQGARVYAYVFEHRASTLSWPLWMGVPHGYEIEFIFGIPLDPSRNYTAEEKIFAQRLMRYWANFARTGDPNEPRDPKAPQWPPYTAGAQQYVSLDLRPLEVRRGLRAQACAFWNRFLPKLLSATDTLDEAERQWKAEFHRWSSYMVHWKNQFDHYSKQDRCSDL
Procedure, shortened: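 Recombinant human AChE (50 mU/mL in the enzyme mix) and human liver microsomes (0.25 mg/mL final) were preincubated with compound and NADPH (0.25 mg/mL final) for 30 min at 37 C. Acetylthiocholine/DTNB was then added; thiocholine was read colorimetrically after 10 min at room temperature.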

[30] = qHTS assay for small molecule agonists of the p53 signaling pathway (AID 651631; calls by dose curve; also: nearly all actives have a fitted effect of over 15% in size)
Procedure, shortened: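 HCT-116 cells carrying a beta-lactamase reporter under p53 response elements were dosed with compound for 16 h at 37 °C. LiveBLAzer B/G FRET substrate was then added for 2 h at room temperature, and fluorescence intensity was read to detect pathway agonism.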

[31] = molecular target: Glucocorticoid receptor (Homo sapiens) (UniProt P04150); test: qHTS assay to identify small molecule antagonists of the glucocorticoid receptor (GR) signaling pathway (AID 720692; active = well fitted inhibition curve with a large enough effect in the signal ratio in the repeat runs, not every such curve was filed as active; the % refers to the signal ratio)
Procedure, shortened: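 Read-out: beta-lactamase FRET substrate fluorescence, 2 h at room temperature, in HeLa cells stably carrying a GRE-driven bla reporter. Compounds were co-incubated with 5 nM dexamethasone agonist (final) for 18 h at 37 C.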

[32] = qHTS assay for identifying genotoxic compounds that show differential cytotoxicity against isogenic chicken DT40 cell lines with known DNA damage response pathways - wild type cell line (AID 743012); also: potency is read from the fitted curve at half-maximal effect; nearly all actives have a fitted effect of over 60% in size
Procedure, shortened: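 CellTiter-Glo luminescence readout of viability in wild type DT40 cells after 40 h compound exposure at 37 C/5% CO2; 300 cells/well; reagent incubated 30 min at room temperature before reading.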

[33] = qHTS assay for identifying genotoxic compounds that show differential cytotoxicity against isogenic chicken DT40 cell lines with known DNA damage response pathways - Rev3 mutant cell line (AID 743014)
[34] = qHTS assay for identifying genotoxic compounds that show differential cytotoxicity against isogenic chicken DT40 cell lines with known DNA damage response pathways - Rad54/Ku70 mutant cell line (AID 743015); also: potency is read from the fitted curve at half-maximal effect; nearly all actives have a fitted effect of over 60% in size
[35] = molecular target: Estrogen receptor (Homo sapiens) (UniProt P03372); test: qHTS assay to identify small molecule antagonists of the estrogen receptor alpha (ER-alpha) signaling pathway (AID 743069; active = well fitted curve in the direction sought with a large enough effect in the signal ratio in the repeat runs, not every such curve was filed as active; the % refers to the signal ratio)
Chain of Estrogen receptor (Homo sapiens) (P03372 whole entry, looked up): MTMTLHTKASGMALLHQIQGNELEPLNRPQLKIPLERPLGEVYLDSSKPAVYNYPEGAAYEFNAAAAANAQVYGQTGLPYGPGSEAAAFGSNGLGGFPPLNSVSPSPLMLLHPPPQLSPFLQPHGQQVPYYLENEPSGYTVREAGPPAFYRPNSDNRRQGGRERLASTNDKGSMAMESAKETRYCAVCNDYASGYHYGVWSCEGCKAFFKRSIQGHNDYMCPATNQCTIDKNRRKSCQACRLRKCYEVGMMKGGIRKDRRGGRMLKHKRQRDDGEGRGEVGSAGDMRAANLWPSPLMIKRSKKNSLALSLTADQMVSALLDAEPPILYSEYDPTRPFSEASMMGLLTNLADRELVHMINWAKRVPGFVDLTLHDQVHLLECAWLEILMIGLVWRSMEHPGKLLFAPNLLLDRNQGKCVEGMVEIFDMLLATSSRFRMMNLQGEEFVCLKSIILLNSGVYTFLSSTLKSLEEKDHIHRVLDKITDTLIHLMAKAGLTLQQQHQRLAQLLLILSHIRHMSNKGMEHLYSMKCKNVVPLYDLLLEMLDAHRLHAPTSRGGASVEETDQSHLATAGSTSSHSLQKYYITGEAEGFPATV
Procedure, shortened: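 Screening used a UAS-driven beta-lactamase reporter integrated into HEK293 cells expressing ER-alpha, stimulated with 17beta-estradiol alongside test compounds over 18 hr at 37C; signal came from LiveBLAzer B/G FRET fluorescence.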

[36] = qHTS assay to identify small molecule antagonists of the estrogen receptor alpha (ER-alpha) signaling pathway - cell viability counter screen (AID 743074; calls by dose curve; also: nearly all actives have a fitted effect of over 45% in size)
[37] = molecular target: Estrogen receptor (Homo sapiens) (UniProt P03372); test: qHTS assay to identify small molecule agonists of the estrogen receptor alpha (ER-alpha) signaling pathway (AID 743075; calls by dose curve)
[38] = molecular target: Estrogen receptor (Homo sapiens) (UniProt P03372); test: qHTS assay to identify small molecule agonists of the estrogen receptor alpha (ER-alpha) signaling pathway using the BG1 cell line (AID 743079); also: nearly all actives have a fitted effect of over 20% in size
[39] = qHTS assay to identify small molecule antagonists of the estrogen receptor alpha (ER-alpha) signaling pathway using the BG1 cell line (AID 743080; calls by dose curve;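 also: BG1 cells stimulated with 17beta-estradiol alongside compound; series mostly up to about 70 µM; nearly all actives have a fitted effect of over 25% in size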)
Procedure, shortened: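 Endogenous full-length ER-alpha in BG1-Luc-4E2 cells drives a stably integrated 4×ERE luciferase gene; compounds were tested against 17beta-estradiol over 21.5 h, with luminescence and multiplexed viability fluorescence recorded.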

[40] = molecular target: Aryl hydrocarbon receptor (Homo sapiens) (UniProt P35869); test: qHTS assay to identify small molecule that activate the aryl hydrocarbon receptor (AhR) signaling pathway (AID 743085);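 also: HG2L7.5c1 human HepG2 liver cells with stably integrated DRE-driven firefly reporter; series mostly up to about 70 µM; nearly all actives have a fitted effect of over 15% in size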
Chain of Aryl hydrocarbon receptor (Homo sapiens) (P35869 whole entry, looked up): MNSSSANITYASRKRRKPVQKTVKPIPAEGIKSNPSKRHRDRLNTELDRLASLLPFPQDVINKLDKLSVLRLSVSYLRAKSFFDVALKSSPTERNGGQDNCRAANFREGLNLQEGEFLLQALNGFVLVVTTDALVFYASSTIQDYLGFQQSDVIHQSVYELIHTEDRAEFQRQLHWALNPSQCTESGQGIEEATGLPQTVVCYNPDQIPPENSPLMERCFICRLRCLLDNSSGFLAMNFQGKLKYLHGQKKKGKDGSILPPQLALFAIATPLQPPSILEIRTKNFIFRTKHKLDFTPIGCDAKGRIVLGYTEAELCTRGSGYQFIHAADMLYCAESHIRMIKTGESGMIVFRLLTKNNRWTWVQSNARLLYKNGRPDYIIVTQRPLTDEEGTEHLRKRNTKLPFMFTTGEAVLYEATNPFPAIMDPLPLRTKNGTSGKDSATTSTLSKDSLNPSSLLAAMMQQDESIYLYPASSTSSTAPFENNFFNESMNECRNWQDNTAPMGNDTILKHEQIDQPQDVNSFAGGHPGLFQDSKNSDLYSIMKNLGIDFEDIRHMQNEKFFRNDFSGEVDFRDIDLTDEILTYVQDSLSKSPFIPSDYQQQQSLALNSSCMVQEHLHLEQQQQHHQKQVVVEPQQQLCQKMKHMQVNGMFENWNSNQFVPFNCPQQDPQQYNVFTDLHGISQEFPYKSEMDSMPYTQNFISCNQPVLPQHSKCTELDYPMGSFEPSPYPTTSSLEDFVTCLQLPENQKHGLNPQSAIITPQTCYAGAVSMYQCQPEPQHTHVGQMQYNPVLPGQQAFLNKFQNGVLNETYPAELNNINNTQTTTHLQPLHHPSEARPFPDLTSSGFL
Procedure, shortened: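 HepG2 cells stably carrying a 20-DRE firefly luciferase reporter (HG2L7.5c1) treated with compound for 24 hr at 37C. Luciferase read by ONE-Glo luminescence, with CellTiter-Fluor viability read first.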

Measured: Potency

CN1CCN=C(c2ccccc2)c2cc(Cl)ccc21
not listed: [29] | [30] | [31] | [32] | [33] | [34] | [35] | [36] | [37] | [38] | [39] | [40]
inactive: all other assays above

CCN(CC)CCCC(C)Nc1c2ccc(Cl)cc2nc2ccc(OC)cc12 (centres undefined)
inactive: [29]

CCC(=O)O[C@H]1[C@@H](N2CCCCC2)C[C@H]2[C@@H]3CC[C@H]4C[C@H](OC(C)=O)[C@@H](N5CCCCC5)C[C@]4(C)[C@H]3CC[C@@]21C
active: [32] 2.37 µM | [33] 3.35 µM | [34] 3.76 µM
not listed: [20] | [22] | [24] | [27] | [29]
inactive: all other assays above
